The results in this text go back to PubChem BioAssay (NCATS).

Several values for one entry are separate records, joined by “and”; a condition that tells them apart may be missing. Equal entries are not always repeated. Records with an inconclusive call do not appear. Some structures have more than one record in an assay (separate samples or runs), and their calls can disagree. Activity calls are given as the source filed them. Unless noted, calls come from the whole dose curve; as a rule, active = well fitted curve in the direction sought with a large enough effect; inconclusive = small, poorly fitted or top-dose-only effect, or another doubt; inactive = no such curve, though single readings can be large; an effect the other way counts as inactive or inconclusive.

For assay [1], the target named is Glutaminase kidney isoform, mitochondrial (Homo sapiens) (UniProt O94925). The assay is described as follows: qHTS for Inhibitors of Glutaminase (GLS): LOPAC Validation (AID 624146). Note: nearly all actives have a fitted effect of over 60% in size. Note: potency is the fitted concentration of half-maximal effect. An outline of the steps: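 hKGA; 45 mM KH2PO4 pH 8.2 + 0.02% Tween-20; cpd via pin tool; 1 mM Gln soln; GluOx/HRP/Amplex Red; RT 30 min; fluor. t0 & final.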
Glutaminase kidney isoform, mitochondrial (Homo sapiens), sequence (O94925 whole entry, looked up, canonical isoform): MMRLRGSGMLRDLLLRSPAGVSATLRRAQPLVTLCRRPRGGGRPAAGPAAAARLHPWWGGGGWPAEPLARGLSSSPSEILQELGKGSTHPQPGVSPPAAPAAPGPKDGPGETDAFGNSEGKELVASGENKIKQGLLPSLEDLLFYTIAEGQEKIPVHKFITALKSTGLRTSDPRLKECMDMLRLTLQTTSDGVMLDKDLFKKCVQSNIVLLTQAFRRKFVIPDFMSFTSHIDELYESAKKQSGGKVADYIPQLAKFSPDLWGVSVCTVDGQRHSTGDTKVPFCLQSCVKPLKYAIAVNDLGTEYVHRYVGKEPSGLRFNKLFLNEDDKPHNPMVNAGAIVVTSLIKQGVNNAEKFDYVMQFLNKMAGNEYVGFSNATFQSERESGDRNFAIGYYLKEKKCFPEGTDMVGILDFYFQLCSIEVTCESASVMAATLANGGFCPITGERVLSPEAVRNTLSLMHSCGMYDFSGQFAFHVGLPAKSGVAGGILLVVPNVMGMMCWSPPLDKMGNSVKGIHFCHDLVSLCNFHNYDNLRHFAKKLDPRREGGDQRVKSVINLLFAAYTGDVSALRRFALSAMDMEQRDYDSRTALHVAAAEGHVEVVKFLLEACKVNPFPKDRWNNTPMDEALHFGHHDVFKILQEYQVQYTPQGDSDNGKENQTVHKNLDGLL
Background: Quantitative high-throughput screening tests each substance at several concentrations.

The nature of assay [2]: qHTS of Trypanosoma Brucei Inhibitors: LOPAC Validation (AID 624147). Note: 0% is about no effect. The essentials:
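Glycolytic pyruvate kinase of T. brucei was incubated with substrate, test compound and 130 uM ADP for 45 minutes at room temperature. Luminescent Kinase-Glo Plus signal was measured after 10 minutes.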

The target of assay [3] is Glucagon-like peptide 1 receptor (Homo sapiens) (UniProt P43220). The assay is described as follows: qHTS of GLP-1 Receptor Agonists: LOPAC Validation (AID 624148).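 Note: luminescence from a luciferase reporter switched on by cAMP; 0% is about no effect; higher luminescence signal means agonism.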 An outline of the steps: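 Agonism scored as increased luciferase luminescence driven by cAMP in HEK293 clones carrying GLP-1R. Cells settled 12 hours, received compound for 4-6 hr at 37 deg C, 5% CO2, and were read after 12 min detection reagent at RT.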
Glucagon-like peptide 1 receptor (Homo sapiens), sequence (P43220 whole entry, looked up): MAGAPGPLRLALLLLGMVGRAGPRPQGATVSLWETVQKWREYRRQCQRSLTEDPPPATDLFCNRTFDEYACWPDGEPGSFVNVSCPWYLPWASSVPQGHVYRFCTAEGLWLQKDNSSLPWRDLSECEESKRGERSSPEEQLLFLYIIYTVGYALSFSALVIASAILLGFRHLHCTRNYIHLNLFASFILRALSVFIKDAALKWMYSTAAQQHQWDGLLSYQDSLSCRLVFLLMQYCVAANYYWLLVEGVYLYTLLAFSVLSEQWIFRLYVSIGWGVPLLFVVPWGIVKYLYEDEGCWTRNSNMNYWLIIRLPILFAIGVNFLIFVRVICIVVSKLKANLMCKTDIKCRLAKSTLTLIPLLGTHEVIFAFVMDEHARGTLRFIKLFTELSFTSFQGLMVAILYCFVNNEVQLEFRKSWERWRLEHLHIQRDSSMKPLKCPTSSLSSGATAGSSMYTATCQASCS

Assay [4] in a line: qHTS of Nrf2 Activators: LOPAC Validation (AID 624149). Note: 0% is about no effect. An outline of the steps: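 AREc32 cells carrying an ARE-driven firefly luciferase were grown overnight in OPTI-MEM with 5% FBS, then exposed to compounds for 24 hr at 37 deg C. Luciferase signal was read after 30 min with Steady-Glo at RT.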
Assay [5] is described as follows: Cytotoxicity counterscreen for NFkB agonists and antagonists (AID 624476).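 Note: cells exposed to compound for 48 hours; % is set by controls: 0 for no effect and ±100 for the full control effect.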
The nature of assay [6]: qHTS Assay for Identification of Small Molecule Agonists for NFkB Signaling Pathway. (AID 624478). Note: 0% is about no effect. The essentials: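 NFkB-bla ME-180 cells (beta-lactamase reporter under NFkB response element) were plated overnight, treated with compound plus TNF alpha at 10 pM final (its EC50) for 5 hrs at 37 C, then loaded with LiveBLAzer substrate for 2 hrs.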
A short description of assay [7]: qHTS Assay for Identification of Small Molecule Antagonists for NFkB Signaling Pathway. (AID 624479; calls by dose curve;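 note: pathway stimulated with TNF alpha; % is set by controls: 0 for no effect and ±100 for the full control effect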).
Assay [8] in a line: Cell Proliferation Assay against the TMD8 Cell Line (AID 651645).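 Note: cells exposed to compound for 48 h before reading.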 As to conditions: TMD8 DLBCL cell line proliferation/viability; at 46.1 µM (top of the series) unless noted. The essentials:
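TMD8 cells, 500/well in RPMI with 5% FBS, dosed immediately and grown 48 h at 37 C, 5% CO2. CellTiter-Glo luminescence normalised to DMSO 100% and 9.2 uM bortezomib (final) 0%.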

Assay [9] can be described thus: Cell Proliferation Assay against the HBL1 Cell Line (AID 651646).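 Note: cells exposed to compound for 48 h before reading.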 To be noted: HBL1 DLBCL cells; at 46.1 µM (top of the series) unless noted. The essentials:
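Luminescent ATP read-out (CellTiter-Glo) after 48 h compound exposure of HBL1 cells at 37 °C; percent activity was scaled between DMSO as 100% and 9.2 uM bortezomib (final) as 0%.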

Assay [10] is described as follows: Cell Proliferation Assay against the TMD8 Cell Line (Caspase readout at 16 hrs) (AID 651712). Note: potency is the fitted concentration of half-maximal effect. The essentials: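 Apoptotic response of TMD8 cells was judged from caspase 3/7 activation following a 16 hour compound incubation at 37 °C. Luminescent signal was converted to percent activity, with DMSO set as 0% and 9.2 uM final bortezomib as 100%.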
Assay [11] in a line: Cell Proliferation Assay against the TMD8 Cell Line (Caspase readout at 8 hrs) (AID 651713). Note: potency is the fitted concentration of half-maximal effect. An outline of the steps: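 TMD8 cells (500/well) in phenol red-free RPMI with 5% FBS were treated with compounds for 8 h at 37C, 5% CO2. Caspase-Glo 3/7 luminescence was read after 15 min at room temperature and normalised to DMSO (0%) and 9.2 uM bortezomib (100%).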
Assay [12] in a line: HTS Assay for Allosteric Antagonists of the Human D2 Dopamine Receptor: Hit Validation in HTRF (AID 624455).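 Note: stable D1 dopamine receptor cell line scored for blocking the D1 response; % is set by controls: 0 for no effect and ±100 for the full control effect.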 The essentials: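 Hits were examined in an HTRF assay using cells stably expressing the D1 dopamine receptor, scoring inhibition of the D1-mediated response. The preceding primary screen tracked calcium flux after an EC80 dopamine addition in force-coupled, inducible Hek293 Trex D2 cells.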
(In general: In TR-FRET formats the signal depends on donor and acceptor labels being close together.)

Assay [13] in a line: qHTS assay for small molecule activators of the p53 signaling pathway (AID 651743; active = well fitted activation curve with a large enough effect in the signal ratio, not every such curve was filed as active; the % refers to the signal ratio; note: % of control where 0% means no effect). To be noted: HCT-116 p53RE-bla, beta-lactamase FRET ratio, 16 h; stronger effect = higher value. The essentials: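 Screen for p53 pathway agonists uses stably transfected p53RE-bla HCT-116 cells, 4,000 per well, treated 16 h at 37 C with compounds in DMSO.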
Assay [14] in a line: qHTS assay for small molecule agonists of the antioxidant response element (ARE) signaling pathway (AID 651741; active = well fitted activation curve with a large enough effect in the signal ratio; the % refers to the signal ratio; note: potency is the fitted concentration of half-maximal effect; for activation: % of control where 0% means no effect). An outline of the steps: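 Seeding 2,000 ARE-bla HepG2 cells per well preceded a 5 h incubation at 37 C/5% CO2 and a 16 h compound exposure at 37 C. Beta-lactamase reporter activity was then quantified by fluorescence after 2 h with LiveBLAzer B/G FRET substrate.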

Assay [15] is described as follows: qHTS assay for small molecule activators of the nuclear factor-kappa B (NF-kB) signaling pathway (AID 651749; active = well fitted activation curve with a large enough effect in the signal ratio; the % refers to the signal ratio; note: % of control where 0% means no effect). To be noted: NF-kB-bla ME-180 cells, beta-lactamase FRET ratio, 16 h; activation: stronger effect = higher value. The essentials:
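Stably transfected ME-180 line; NF-kB response element upstream of beta-lactamase. Treatment: compound or DMSO, 16 hr. Detection: fluorescent FRET substrate.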

Assay [16] can be described thus: qHTS assay for small molecule disruptors of the mitochondrial membrane potential - 1 hr assay (AID 651754; calls by dose curve; note: potency is the fitted concentration of half-maximal effect; nearly all actives have a fitted effect of over 35% in size). An outline of the steps: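 HepG2 cells, attached overnight at 37C, were exposed to compound or DMSO vehicle for 1 hr at 37C, 5% CO2, then stained with Mito-MPS dye for 30 min. Red aggregate versus green monomer fluorescence reports membrane potential.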
Assay [17] in a line: qHTS assay for small molecule disruptors of the mitochondrial membrane potential - 5 hr assay (AID 651755; calls by dose curve; note: potency is the fitted concentration of half-maximal effect; nearly all actives have a fitted effect of over 40% in size). The essentials:
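HepG2, 2,000 cells/well, overnight attach; cpd or DMSO 5 hr, 37C/5% CO2; Mito-MPS 30 min 37C; fluor 490/535 + 540/590 nm.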

For assay [18], the target named is Tumor necrosis factor (Homo sapiens) (UniProt P01375). In words: qHTS assay to identify small molecules that stimulate Tumor Necrosis Factor-alpha (TNF-alpha) secretion (AID 651757; active = well fitted curve in the direction sought with a large enough effect in the signal ratio; the % refers to the signal ratio; note: 0% is about no effect). An outline of the steps:
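THP-1 cells were exposed to compounds for 17 hrs at 37 C, after which secreted TNF-alpha was measured by homogeneous HTRF (TR-FRET) using cryptate- and XL665-labeled anti-TNF-alpha antibodies, read after 3 hr at room temperature.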

Tumor necrosis factor (Homo sapiens), sequence (P01375 whole entry, looked up): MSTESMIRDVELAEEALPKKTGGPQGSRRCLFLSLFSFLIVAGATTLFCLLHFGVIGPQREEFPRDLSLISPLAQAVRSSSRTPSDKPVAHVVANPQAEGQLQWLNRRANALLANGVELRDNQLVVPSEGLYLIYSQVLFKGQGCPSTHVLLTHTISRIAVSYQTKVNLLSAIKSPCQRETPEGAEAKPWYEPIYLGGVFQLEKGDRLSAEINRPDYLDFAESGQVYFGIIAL

As for `CC(C)(C)[C@]1(O)CCN2C[C@H]3c4ccccc4CCc4cccc(c43)[C@@H]2C1`, the Potency entry in assay [1] is “inactive”. Besides, the compound was classed as inactive in [2], in assay [3] and in assay [4].

Regarding `CNCC(O)c1ccc(O)c(O)c1` (stereo unspecified), the Potency result in assay [1] was “inactive”. The call in assay [2] and in [4] was inactive.

For `CC(=O)O[C@@]12CO[C@@H]1C[C@H](O)[C@@]1(C)C(=O)[C@H](O)C3=C(C)[C@@H](OC(=O)[C@H](O)[C@@H](NC(=O)OC(C)(C)C)c4ccccc4)C[C@@](O)([C@@H](OC(=O)c4ccccc4)[C@H]21)C3(C)C`, the compound was called inactive in assay [5], in assay [6] and in [7]. Besides, the viability (% of control) in assay [8] is 32.1%. In addition, in assay [9], the viability, percent of control is 69%. Besides, the Potency in assay [10] is 37.2 µM (active). Also, in assay [11], the Potency entry was “inactive”.

Turning to `Nc1ncnc2c1ncn2[C@@H]1O[C@H](CO)[C@@H](O)[C@H]1O`, the Potency result in assay [1] was “inactive”. In addition, the result in assay [2], in [3] and in assay [4] was inactive.

As to `O=C1N=C(O)CN1/N=C/c1ccc(-c2ccc([N+](=O)[O-])cc2)o1`, the Potency result in assay [1] was “inactive”. Also, the compound was classed as inactive in [2], in assay [3], in [4] and in assay [12].

In the case of `Oc1cn2c(n1)Nc1ccc(Cl)c(Cl)c1C2`, in [8], the viability (% of control) stood at 87.9%. Also, the viability, percent of control in assay [9] stood at 58.4%. Further, the Potency result in assay [10] and in assay [11] was “inactive” each time.

Regarding `CN(C)CCCN1c2ccccc2CCc2ccccc21`, the Potency result in [1] was “inactive”. Besides, in [13], the activation was -6.39% (inactive).

With `Cc1c(O)cccc1C(=O)N[C@@H](CSc1ccccc1)[C@H](O)CN1C[C@H]2CCCC[C@H]2C[C@H]1C(=O)NC(C)(C)C`, the Potency in assay [14] is 26.6 µM (active); in assay [16], 42.2 µM (active); in assay [17] it was 66.8 µM (active). For the same compound, the activation in assay [13] was 10.5% (inactive); in assay [15] it was 4.91% (inactive). Further, the compound was classed as inactive in assay [18].

Turning to `CCN(CC)CCOC(=O)C1(C2CCCCC2)CCCCC1`, in [1], the Potency entry was “inactive”. Moreover, the result in [2], in assay [3] and in [4] was inactive.

On to `CC[C@H]1CN2CCc3cc(OC)c(OC)cc3[C@@H]2C[C@@H]1C[C@H]1NCCc2cc(OC)c(OC)cc21`, for which, in assay [1], the Potency result was “inactive”. The compound was called inactive in [2], in [3] and in assay [4].

In the case of `Cc1cccc(Nc2cc(Cl)nc(SCC(=O)O)n2)c1C`, the Potency entry in assay [14] is “inactive”. In addition, the activation was 4.88% (inactive) in assay [13] and 3.82% (inactive) in assay [15].

In the case of `CC(C)(C(=O)O)c1ccc(C(O)CCCN2CCC(C(O)(c3ccccc3)c3ccccc3)CC2)cc1` (stereo unspecified), the Potency result in assay [1] was “inactive”. The outcome in [2], in assay [3] and in assay [4] was inactive.

`CC(C)NC[C@H](O)c1ccc(O)c(O)c1`: the Potency in [1] is 5.01 µM (active) and inactive. Also, the outcome in assay [2] and in [4] was inactive.

Regarding `O=C1c2c(O)cccc2Cc2cccc(O)c21`, in assay [14], the Potency entry was “inactive”. Also, the activation in assay [13] is -1.03% (inactive). The result in assay [18] was inactive.

For `CN(C)CCC=C1c2ccccc2CCc2ccccc21`, the compound was classed as inactive in assay [2], in assay [3], in [4] and in assay [18]. Besides, in [14], the Potency result was “inactive”. In assay [13], the activation was -8.64% (inactive) and -6.53% (inactive).

Turning to `CCCCC(CC)COC(=O)c1ccccc1O` (stereo unspecified), the activation in assay [13] was 0.46% (inactive); in assay [15] it was -1.39% (inactive).

As to `O=C1Nc2ccc(Cl)cc2[C@@](C#CC2CC2)(C(F)(F)F)O1`, in [8], the viability (% of control) is 3.1% [at 92.2 µM]. The viability, percent of control in assay [9] amounted to 2.9% [at 92.2 µM]. In assay [11], the Potency is 17.1 µM (active).

Take `Cc1cc(N)c2ccccc2[n+]1CCCCCCCCCC[n+]1c(C)cc(N)c2ccccc21`: the Potency entry in [1] is “inactive”. Further, the compound was classed as inactive in assay [2], in assay [3] and in assay [4].

As to `C[C@]12CC[C@@H]3c4ccc(O)cc4CC[C@H]3[C@@H]1CCC2=O`, in [1], the Potency result is “inactive”. In addition, the result in assay [2], in assay [3] and in [4] was inactive. Also, the activation in assay [13] is 0.661% (inactive); in [15], -1.43% (inactive).

Consider `CCN(CC)C(C)CN1c2ccccc2Sc2ccccc21` (stereo unspecified), for which the Potency in [1] was 11.2 µM (active). Further, the call in assay [2], in [3] and in assay [4] was inactive.

As for `CC(O)CN(CCN(CC(C)O)CC(C)O)CC(C)O` (stereo unspecified), the activation was -6.2% (inactive) in [13] and -0.0736% (inactive) in assay [15].

On to `NC(=O)c1ncn([C@@H]2O[C@H](CO)[C@@H](O)[C@H]2O)c1N`, for which the result in assay [5], in assay [6] and in [7] was inactive. Moreover, in [8], the viability (% of control) was 128%. For the same compound, the viability, percent of control in assay [9] worked out at 159%. Besides, the Potency result in assay [10] and in assay [11] was “inactive” throughout.

For the compound `O=C1O[C@H]([C@@H](O)CO)C(O)=C1O`, the Potency in assay [14] was 61.1 µM (active). In addition, the activation in [13] was -0.0449% (inactive) and -0.779% (inactive). For the same compound, the call in assay [18] was inactive.

Consider `CC(C)C(=O)c1c(C(C)C)nn2ccccc12`, for which, in assay [1], the Potency entry is “inactive”. Also, the result in assay [2], in [3] and in assay [4] was inactive.

Take `NCCNCCNCCNCCN`: in [14], the Potency result is “inactive”. Besides, in assay [15], the activation was -1.8% (inactive) and -0.273% (inactive). For the same compound, in assay [18], the compound was called inactive.

Regarding `CNC(=O)Oc1ccc2c(c1)[C@]1(C)CCN(C)[C@@H]1N2C`, in assay [1], the Potency is 10 µM (active). In addition, the call in assay [2], in assay [3] and in [4] was inactive. Also, the results for the activation in assay [13] and in assay [15] were -2.62% (inactive) and 1% (inactive), respectively.
